This is an account of results in PubChem BioAssay (Tox21).

Results filed as inconclusive are left out. Where a call stands in place of a potency, no number is given. Values without a mark were called inactive. Activity calls are given as the source filed them. Calls come from the whole dose curve; as a rule, active = well fitted cell-killing curve with a large enough effect in the repeat runs; inconclusive = weak or mixed curves, or effect the other way; inactive = no such curve, though single readings can be large or run the other way.
Potency is the fitted concentration of half-maximal effect.

A short description of this assay: Caspase-3/7 induction in CHO-K1 cells by small molecules, qHTS cell viability counter screen (AID 1346979). Note: nearly all actives have a fitted effect of over 35% in size. To be noted: CellTiter-Fluor fluorescence, 17 h; series mostly up to 92.4 µM. From the text:
National Center for Advancing Translational Sciences [NCATS]
NIH Chemical Genomics Center [NCGC]
U.S. Environmental Protection Agency [EPA]
National Institutes of Environmental Health Sciences [NIEHS]
National Toxicology Program [NTP]
U.S. Food and Drug Administration [FDA]
Apoptosis is a process of programmed cell death and plays a central role in the development of multicellular organisms. It is a highly regulated process and induces cell death by activating caspases, which are the members of cysteine aspartic acid-specific protease (caspase) family. Caspases involved in apoptosis are classified by their mechanism of action as initiator caspases (caspase-2, -8, -9 and -10) and executioner caspases (caspase-3, -6, and -7). Inhibition of apoptosis results in number of cancers, autoimmune diseases, inflammatory diseases and viral infection. To identify small molecule compounds that induce apoptosis, a homogeneous, luminescent Caspase-Glo 3/7 assay was used. Wild type CHO-K1 cells were used to screen Tox21 libraries for identifying caspase-3/7 activity inducers. Also cytotoxicity of the compounds was tested in parallel by measuring the cell viability using CellTiter-Fluor assay system in the same wells.
Tox21 Assay Protocol Summary:
CHO-K1 cells were dispensed at 1,500 per well in 5uL of culture medium into white solid bottom 1536-well plates (Corning Life Sciences, Corning, NY) using a Multidrop Combi (Thermo Scientific, Waltham, MA) dispenser. The assay plates were incubated at 37 C and 5% CO2 for 5hr, and then 23nL of compounds dissolved in DMSO and positive control were transferred using a Pintool station (Wako, San Diego, CA). The assay plates were incubated at 37C and 5% CO2 for 17hr. For cytotoxicity read, after 16hr incubation at 37C, 1uL CellTiter-Fluor reagent (Promega Corporation, Madison, WI) was added to each well of the assay plates using Flying Reagent Dispenser (FRD, Aurora Discovery, San Diego, CA). After 1hr incubation at 37C and 5% CO2, the fluorescence signal was quantified using a ViewLux plate reader (PerkinElmer, Shelton, CT).
Background: Quantitative high-throughput screening tests each substance at several concentrations.
In the case of `CC(C)C1CCC(C(=O)N[C@H](Cc2ccccc2)C(=O)O)CC1` (stereo not given in full), the Potency entry was “inactive”.

Regarding `CCCCCCCCCCCCCOC(=O)CCSCCC(=O)OCCCCCCCCCCCCC`, the activity change, negative = cytotoxicity is 0.0364% [at 19 µM].

`CN1C(CSCC(F)(F)F)Nc2cc(Cl)c(S(N)(=O)=O)cc2S1(=O)=O` (stereo not given): the Potency result is “inactive”.

As for `CCN(CC)c1ccc(C(=C2C=CC(=[N+](CC)CC)C=C2)c2ccc(S(=O)(=O)O)cc2S(=O)(=O)[O-])cc1`, the Potency was 15.4 µM (active).

For the molecule `CCN(CC)CCOc1ccccc1C(=O)CCc1ccccc1`, the Potency entry is “inactive”.

As to `CCNc1nc(N)nc(Cl)n1`, the Potency entry was “inactive”.

Consider `CC(=O)NNC(C)=O`, for which the Potency entry is “inactive”.

Take `COc1cc(NCc2ccc3nc(N)nc(N)c3c2C)cc(OC)c1OC`: the Potency is 26.6 µM (active).

As for `CC(C)C(O)C(C)(C)CO` (stereo not given), the Potency entry is “inactive”.

Consider `CCc1ccc(C)cc1`, for which the Potency result was “inactive”.

As for `CCO[Si](C)(CCCOCC1CO1)OCC` (stereo not given), the Potency entry was “inactive”.

As to `CC1CCc2nccnc21` (stereo not given), the Potency result was “inactive”.

In the case of `O=C(NC(Cc1cc(=O)[nH]c2ccccc12)C(=O)O)c1ccc(Cl)cc1` (stereo not given), the Potency entry was “inactive”.

`CCCCCCC(O)CCCCCCCCCCC(=O)OC` (stereo not given): the Potency entry was “inactive”.

For `CS(=O)(=O)c1ccc([C@@H](C[C@H]2CCC(=O)C2)C(=O)Nc2cnccn2)cc1Cl`, the Potency result is “inactive”.

As to `CC(C(=O)O)c1ccc(C(=O)c2cccs2)cc1` (stereo not given), the Potency entry was “inactive”.

In the case of `CCC(CO)(CO)[N+](=O)[O-]`, the Potency entry was “inactive”.

Take `CCCCCCC(CO)CCCC` (stereo not given): the Potency entry is “inactive”.

As for `COc1cc(NS(=O)(=O)c2ccc(N)cc2)nc(C)n1`, the Potency result was “inactive”.

On to `COC(C)(C)OC`, for which the Potency result was “inactive”.

For the molecule `O=C(Oc1ccccc1)c1ccc2ccccc2c1O`, the Potency entry is “inactive”.

Consider `COc1ccc(C(=O)NCc2ccc(OCCN(C)C)cc2)cc1OC`, for which the Potency entry is “inactive”.

On to `CC(C)(C(=O)c1cccnc1)c1cccnc1`, for which the Potency entry was “inactive”.

Regarding `SCCc1cnccn1`, the Potency result is “inactive”.

With `[Cl][Nd]([Cl])[Cl]`, the Potency entry was “inactive”.

Consider `CC(C)Cc1ccc(CC(=O)O)cc1`, for which the Potency entry is “inactive”.

With `CCOc1ncc(F)c(=O)[nH]1`, the Potency entry is “inactive”.

Turning to `CC(C)(C)C(O)/C=C/c1ccc2c(c1)OCO2` (stereo not given), the Potency result is “inactive”.

As to `CC(=O)OCC(=O)[C@@]1(OC(C)=O)[C@@H](C)C[C@H]2[C@@H]3C[C@H](F)C4=CC(=O)C=C[C@]4(C)[C@@]3(F)[C@@H](O)C[C@@]21C`, the Potency result is “inactive”.

Consider `CCOC(=O)C(C)O` (stereo not given), for which the Potency entry was “inactive”.

For `CCCCOC(=O)CCCCC(=O)OCCCC`, the Potency entry is “inactive”.

Regarding `Cc1ccc2c(c1)CCCN2`, the Potency entry was “inactive”.

Turning to `C=C(C)c1ccccc1`, the Potency entry is “inactive”.

For the molecule `Cc1cn([C@H]2C[C@H](F)[C@@H](CO)O2)c(=O)[nH]c1=O`, the Potency entry is “inactive”.

In the case of `C/C(C=O)=C\c1ccccc1`, the Potency result is “inactive”.

With `CC(=O)Oc1cccc(O)c1`, the Potency result was “inactive”.

Take `CCN(Cc1cccc(S(=O)(=O)O)c1)c1ccc(C(=C2C=CC(=[N+](CC)Cc3cccc(S(=O)(=O)O)c3)C=C2)c2ccc(O)cc2S(=O)(=O)[O-])cc1`: the Potency is 18.6 µM (active).

With `Cc1c(C2(c3cc(Br)c(O)c(Br)c3C)OS(=O)(=O)c3ccccc32)cc(Br)c(O)c1Br`, the Potency is 16.7 µM (active).

For `C=CC(=O)NC(C)C`, the Potency result was “inactive”.

Turning to `ClC1=C(Cl)C1(Cl)Cl`, the Potency entry is “inactive”.
